# Measured values as given in ChEMBL document CHEMBL1857833, “Screening and optimization of specific chemical series against human African Trypanosomiasis (HAT)”.
# In all, about 4,400 compounds went through this assay and about 390 (8.9%) showed an effect of 50% or more. The entries come from a sample that favours strong results as a whole.
# System: Trypanosoma brucei
# Assay: DNDI: Inhibition of Human African Trypanosomiasis, SBRI 427, in vitro at 2 ug.mL-1
# Assay type: functional
row,Structure (SMILES),% inhibition
1,COc1ccc(OC)c(CCNCc2coc(-c3ccc(C(C)(C)C)cc3)n2)c1,74%
2,COc1ccc(-c2nc(CNCCc3cc(OC)ccc3OC)co2)cc1,7%
3,COc1ccc(Oc2nc(C)ccc2/C(=N/O)N2CC2C)cc1 (stereo not given),14%
4,COc1ccc(OC)c(CCNCc2coc(-c3ccc(C)cc3)n2)c1,7%
5,CC1CN1/C(=N\O)c1ccc(Oc2ccc3oc4ccccc4c3c2)nc1 (stereo not given),68%
6,CC1CN1/C(=N\O)c1ccc(Oc2ccc3ccccc3c2)nc1 (stereo not given),8%
7,Cc1ccc(/C(=N/O)N2CC2C)c(Oc2cccc(C(C)C)c2)n1 (stereo not given),-6%
8,Cc1ccc(/C(=N/O)N2CC2C)c(Oc2cccc3ccccc23)n1 (stereo not given),12%
9,COc1ccc(OC)c(CCNCc2coc(-c3ccccc3C)n2)c1,11%
10,Cc1cc(C)cc(Oc2ccc(/C(=N/O)N3CC3C)cn2)c1 (stereo not given),3%
